# For some of these results: Potency and affinity values are given separately.
# Experiments:
# Parameters in all cases: scale not given: direction of the effect not stated beside the values
# [1] = biological target: Protein translocase subunit SecA (Escherichia coli (strain K12)) (UniProt P10408); experiment: Assay to Identify E. coli SecA ATPase Inhibitors; assay type: functional; details: 30 µM
# [2] = biological target: T1, Ubiquitin-activating enzyme e1, putative (Leishmania donovani (strain BPK282A1)) (UniProt E9BSI1); experiment: Leishmania donovani Ubiquitin Activating Enzyme (LdE1); assay type: functional; details: 30 µM
# T1 sequence (whole entry): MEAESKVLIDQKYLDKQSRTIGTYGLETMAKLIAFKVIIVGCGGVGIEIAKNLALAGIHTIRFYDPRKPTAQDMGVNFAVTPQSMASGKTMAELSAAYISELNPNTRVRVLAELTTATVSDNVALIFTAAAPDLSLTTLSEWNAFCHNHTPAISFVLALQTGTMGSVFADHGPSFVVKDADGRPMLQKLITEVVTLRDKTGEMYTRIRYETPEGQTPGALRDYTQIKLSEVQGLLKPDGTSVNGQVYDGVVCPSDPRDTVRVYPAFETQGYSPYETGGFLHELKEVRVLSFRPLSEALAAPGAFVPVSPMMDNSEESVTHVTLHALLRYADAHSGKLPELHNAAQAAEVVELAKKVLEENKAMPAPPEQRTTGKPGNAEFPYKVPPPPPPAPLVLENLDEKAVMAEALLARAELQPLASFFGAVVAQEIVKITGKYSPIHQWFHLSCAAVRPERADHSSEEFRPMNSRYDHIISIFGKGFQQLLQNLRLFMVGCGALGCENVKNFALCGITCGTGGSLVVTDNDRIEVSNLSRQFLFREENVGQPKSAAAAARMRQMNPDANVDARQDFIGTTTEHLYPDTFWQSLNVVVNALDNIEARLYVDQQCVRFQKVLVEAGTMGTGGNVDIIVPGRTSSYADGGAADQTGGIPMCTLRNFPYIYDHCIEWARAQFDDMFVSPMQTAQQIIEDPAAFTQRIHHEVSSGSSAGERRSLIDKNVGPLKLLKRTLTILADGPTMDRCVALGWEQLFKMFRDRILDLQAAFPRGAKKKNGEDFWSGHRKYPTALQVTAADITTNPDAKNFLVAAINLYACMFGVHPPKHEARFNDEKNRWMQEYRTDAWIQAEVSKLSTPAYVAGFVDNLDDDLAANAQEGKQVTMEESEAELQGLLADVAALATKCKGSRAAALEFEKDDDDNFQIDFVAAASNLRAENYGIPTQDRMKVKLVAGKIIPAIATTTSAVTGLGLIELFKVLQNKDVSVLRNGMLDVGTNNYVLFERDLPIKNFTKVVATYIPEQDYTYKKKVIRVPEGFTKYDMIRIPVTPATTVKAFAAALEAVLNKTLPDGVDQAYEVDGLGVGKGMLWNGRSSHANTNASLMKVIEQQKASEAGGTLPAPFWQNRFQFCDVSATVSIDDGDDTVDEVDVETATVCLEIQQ
# [3] = biological target: T2, Aspartate--tRNA(Asp/Asn) ligase (Mycobacterium tuberculosis (strain ATCC 25618 / H37Rv)) (UniProt P9WFW3); experiment: Assay for Asp RNA synthetase-1 from Mycobacterium tuberculosis; assay type: functional; details: 30 µM; also: in the data most compounds retested in dose-response had high values
# T2 sequence (whole entry): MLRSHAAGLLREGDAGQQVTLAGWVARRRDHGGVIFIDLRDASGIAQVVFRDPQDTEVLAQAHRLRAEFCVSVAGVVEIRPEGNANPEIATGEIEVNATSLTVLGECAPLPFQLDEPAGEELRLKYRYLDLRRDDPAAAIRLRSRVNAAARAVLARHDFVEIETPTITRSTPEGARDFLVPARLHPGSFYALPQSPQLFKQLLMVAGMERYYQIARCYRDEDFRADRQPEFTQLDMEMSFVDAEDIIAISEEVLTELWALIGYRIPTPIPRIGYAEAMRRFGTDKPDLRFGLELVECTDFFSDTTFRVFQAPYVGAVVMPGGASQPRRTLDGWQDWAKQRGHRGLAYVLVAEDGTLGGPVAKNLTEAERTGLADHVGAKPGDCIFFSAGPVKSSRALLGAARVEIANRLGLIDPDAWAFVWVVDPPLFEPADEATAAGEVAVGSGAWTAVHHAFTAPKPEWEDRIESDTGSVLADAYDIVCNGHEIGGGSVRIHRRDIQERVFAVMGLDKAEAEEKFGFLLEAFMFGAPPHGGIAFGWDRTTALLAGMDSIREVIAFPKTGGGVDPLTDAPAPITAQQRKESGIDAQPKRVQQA
# [4] = biological target: Sialic acid-binding Ig-like lectin 9 (Homo sapiens) (UniProt Q9Y336); experiment: Hs-Siglec9 ALPHAscreen SOP 20170721; details: 10 µM
# Trypanosoma cruzi = experiment: Trypanosoma cruzi phosphomannomutase and mannose-1-phosphate guanylyltransferase assay; assay type: functional; details: 10 µM
# [5] = biological target: T3, Arginase-2, mitochondrial (Homo sapiens) (UniProt P78540); experiment: in vitro enzyme assay to detect the production of urea directly proportional to the activity of Arginase II; assay type: functional; details: 33.3 µM; also: in the data most compounds retested in dose-response had high values
# T3 sequence (whole entry): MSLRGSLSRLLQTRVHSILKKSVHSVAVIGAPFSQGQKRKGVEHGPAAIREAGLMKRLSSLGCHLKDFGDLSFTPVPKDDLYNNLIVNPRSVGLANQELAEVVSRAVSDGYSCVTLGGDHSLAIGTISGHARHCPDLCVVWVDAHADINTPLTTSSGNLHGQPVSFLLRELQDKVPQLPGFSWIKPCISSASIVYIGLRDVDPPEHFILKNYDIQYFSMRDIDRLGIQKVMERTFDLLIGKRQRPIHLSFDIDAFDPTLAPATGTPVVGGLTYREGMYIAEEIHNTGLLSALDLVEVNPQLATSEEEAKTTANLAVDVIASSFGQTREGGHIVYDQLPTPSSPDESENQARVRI
# [6] = biological target: T4, Proteasome subunit beta (Trypanosoma cruzi) (UniProt O96673); experiment: Trypanosoma cruzi proteasome chymotrypsin-like activity (TcProtChymo) assay.; also: in the data most compounds retested in dose-response had high values; assay type: functional; details: 9.37 µM
# T4 sequence (whole entry): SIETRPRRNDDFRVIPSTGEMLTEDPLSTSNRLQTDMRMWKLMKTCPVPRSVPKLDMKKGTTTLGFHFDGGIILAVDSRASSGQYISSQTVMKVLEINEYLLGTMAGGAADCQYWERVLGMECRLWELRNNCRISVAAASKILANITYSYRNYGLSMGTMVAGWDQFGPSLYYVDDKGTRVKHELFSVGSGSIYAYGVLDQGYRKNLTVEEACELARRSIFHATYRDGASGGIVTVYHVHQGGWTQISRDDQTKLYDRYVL
# Homo sapiens = organism: Homo sapiens; experiment: To identify inhibition of the IFN signalling (Jak-Stat) pathway via expression of an eGFP reporter gene under the control of an IFN-stimulated response element (ISRE) containing MxA promoter.; assay type: functional; details: 30 µM
# [7] = biological target: Shiga toxin 2 (Escherichia coli O157:H7) (UniProt P09385+P09386); experiment: E. coli 0.157:H7 Shiga Toxin SOP - stx2 screening assay; assay type: functional; details: 30 µM
# [8] = biological target: T5, Tyrosyl-tRNA synthetase, putative (Trypanosoma cruzi (strain CL Brener)) (UniProt Q4DSP6); experiment: Trypanosoma cruzi tyrosyl tRNA synthetase (TcYRS) _High Tyrosine SOP; assay type: functional; details: 30 µM; also: in the data most compounds retested in dose-response had high values
# T5 sequence (whole entry): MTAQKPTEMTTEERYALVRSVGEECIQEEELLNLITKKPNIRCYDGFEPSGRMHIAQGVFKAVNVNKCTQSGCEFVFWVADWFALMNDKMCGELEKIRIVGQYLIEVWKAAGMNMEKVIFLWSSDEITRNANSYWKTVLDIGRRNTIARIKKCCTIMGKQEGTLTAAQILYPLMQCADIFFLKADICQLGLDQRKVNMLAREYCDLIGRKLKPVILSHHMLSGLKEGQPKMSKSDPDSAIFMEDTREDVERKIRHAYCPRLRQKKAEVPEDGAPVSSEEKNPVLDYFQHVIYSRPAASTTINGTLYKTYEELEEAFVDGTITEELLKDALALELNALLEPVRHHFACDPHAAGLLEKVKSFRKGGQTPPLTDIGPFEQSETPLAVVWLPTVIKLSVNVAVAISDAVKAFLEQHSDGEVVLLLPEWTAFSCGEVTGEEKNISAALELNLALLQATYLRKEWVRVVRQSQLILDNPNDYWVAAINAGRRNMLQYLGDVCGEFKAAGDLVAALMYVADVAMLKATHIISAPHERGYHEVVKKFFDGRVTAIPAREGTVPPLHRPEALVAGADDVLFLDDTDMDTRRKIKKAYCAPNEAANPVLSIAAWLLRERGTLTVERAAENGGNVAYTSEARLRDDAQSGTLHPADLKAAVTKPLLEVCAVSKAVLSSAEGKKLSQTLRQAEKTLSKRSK
# [9] = biological target: T5, Tyrosyl-tRNA synthetase, putative (Trypanosoma cruzi (strain CL Brener)); experiment: Trypanosoma cruzi tyrosyl tRNA synthetase (TcYRS) SOP; assay type: functional; details: 30 µM
# [10] = biological target: Chromo domain-containing protein 1 (Saccharomyces cerevisiae (strain ATCC 204508 / S288c) (Baker's yeast)) (UniProt P32657); experiment: ScCHD-1 Enzyme Inhibition Assay; assay type: functional; details: 30 µM; also: in the data most compounds retested in dose-response had high values
# Chain of Chromo domain-containing protein 1 (Saccharomyces cerevisiae (strain ATCC 204508 / S288c) (Baker's yeast)) (P32657 whole entry, the tested form may be a part): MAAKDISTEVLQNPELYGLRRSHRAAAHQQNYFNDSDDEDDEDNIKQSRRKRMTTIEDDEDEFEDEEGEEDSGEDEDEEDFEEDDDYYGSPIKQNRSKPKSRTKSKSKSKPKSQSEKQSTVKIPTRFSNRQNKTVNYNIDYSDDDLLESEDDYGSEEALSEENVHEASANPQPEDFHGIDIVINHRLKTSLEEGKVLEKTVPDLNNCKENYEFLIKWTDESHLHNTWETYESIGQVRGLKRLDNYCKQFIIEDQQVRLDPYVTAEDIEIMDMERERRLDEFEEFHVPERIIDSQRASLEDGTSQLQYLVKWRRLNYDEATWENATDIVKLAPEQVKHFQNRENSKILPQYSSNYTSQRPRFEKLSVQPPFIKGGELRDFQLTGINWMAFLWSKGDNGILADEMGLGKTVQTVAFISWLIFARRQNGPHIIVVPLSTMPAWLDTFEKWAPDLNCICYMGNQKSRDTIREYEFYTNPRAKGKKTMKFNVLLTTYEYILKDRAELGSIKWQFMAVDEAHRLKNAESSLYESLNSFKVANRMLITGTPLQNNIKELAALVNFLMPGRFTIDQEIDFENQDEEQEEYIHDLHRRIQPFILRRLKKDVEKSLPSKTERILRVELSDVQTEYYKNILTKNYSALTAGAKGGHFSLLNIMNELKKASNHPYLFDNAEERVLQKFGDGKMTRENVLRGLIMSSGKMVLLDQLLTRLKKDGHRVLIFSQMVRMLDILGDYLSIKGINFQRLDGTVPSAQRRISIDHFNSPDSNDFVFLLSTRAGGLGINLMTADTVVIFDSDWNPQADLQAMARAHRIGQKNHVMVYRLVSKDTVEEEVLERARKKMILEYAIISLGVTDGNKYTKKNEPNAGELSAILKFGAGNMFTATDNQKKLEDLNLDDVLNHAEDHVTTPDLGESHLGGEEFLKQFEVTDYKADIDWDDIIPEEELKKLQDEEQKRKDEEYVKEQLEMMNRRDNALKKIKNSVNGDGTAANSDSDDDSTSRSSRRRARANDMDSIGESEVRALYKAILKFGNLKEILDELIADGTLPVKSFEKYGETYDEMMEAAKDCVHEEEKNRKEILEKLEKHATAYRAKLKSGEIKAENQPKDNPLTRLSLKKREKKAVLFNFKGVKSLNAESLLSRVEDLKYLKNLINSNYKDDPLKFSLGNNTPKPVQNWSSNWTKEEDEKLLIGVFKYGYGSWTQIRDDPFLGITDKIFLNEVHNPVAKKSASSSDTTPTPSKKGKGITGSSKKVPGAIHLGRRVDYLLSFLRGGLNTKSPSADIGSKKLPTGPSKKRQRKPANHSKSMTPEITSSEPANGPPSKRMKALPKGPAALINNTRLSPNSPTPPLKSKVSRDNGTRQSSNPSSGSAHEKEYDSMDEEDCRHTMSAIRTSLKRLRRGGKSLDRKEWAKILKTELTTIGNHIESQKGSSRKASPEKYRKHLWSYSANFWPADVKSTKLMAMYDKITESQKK
# Chain of Sialic acid-binding Ig-like lectin 9 (Homo sapiens) (Q9Y336 whole entry): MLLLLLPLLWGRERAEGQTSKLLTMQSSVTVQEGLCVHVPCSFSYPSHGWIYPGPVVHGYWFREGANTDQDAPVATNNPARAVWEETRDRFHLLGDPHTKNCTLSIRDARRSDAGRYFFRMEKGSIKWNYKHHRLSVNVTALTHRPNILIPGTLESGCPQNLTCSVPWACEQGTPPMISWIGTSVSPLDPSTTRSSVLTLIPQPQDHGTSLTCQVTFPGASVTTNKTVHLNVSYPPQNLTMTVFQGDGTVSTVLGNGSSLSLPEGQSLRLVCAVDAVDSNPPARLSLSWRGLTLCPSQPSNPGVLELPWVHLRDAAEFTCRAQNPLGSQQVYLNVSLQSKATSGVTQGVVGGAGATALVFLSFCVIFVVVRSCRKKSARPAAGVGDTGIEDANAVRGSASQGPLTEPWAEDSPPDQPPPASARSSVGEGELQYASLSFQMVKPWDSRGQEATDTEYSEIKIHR
# Chain of Protein translocase subunit SecA (Escherichia coli (strain K12)) (P10408 whole entry): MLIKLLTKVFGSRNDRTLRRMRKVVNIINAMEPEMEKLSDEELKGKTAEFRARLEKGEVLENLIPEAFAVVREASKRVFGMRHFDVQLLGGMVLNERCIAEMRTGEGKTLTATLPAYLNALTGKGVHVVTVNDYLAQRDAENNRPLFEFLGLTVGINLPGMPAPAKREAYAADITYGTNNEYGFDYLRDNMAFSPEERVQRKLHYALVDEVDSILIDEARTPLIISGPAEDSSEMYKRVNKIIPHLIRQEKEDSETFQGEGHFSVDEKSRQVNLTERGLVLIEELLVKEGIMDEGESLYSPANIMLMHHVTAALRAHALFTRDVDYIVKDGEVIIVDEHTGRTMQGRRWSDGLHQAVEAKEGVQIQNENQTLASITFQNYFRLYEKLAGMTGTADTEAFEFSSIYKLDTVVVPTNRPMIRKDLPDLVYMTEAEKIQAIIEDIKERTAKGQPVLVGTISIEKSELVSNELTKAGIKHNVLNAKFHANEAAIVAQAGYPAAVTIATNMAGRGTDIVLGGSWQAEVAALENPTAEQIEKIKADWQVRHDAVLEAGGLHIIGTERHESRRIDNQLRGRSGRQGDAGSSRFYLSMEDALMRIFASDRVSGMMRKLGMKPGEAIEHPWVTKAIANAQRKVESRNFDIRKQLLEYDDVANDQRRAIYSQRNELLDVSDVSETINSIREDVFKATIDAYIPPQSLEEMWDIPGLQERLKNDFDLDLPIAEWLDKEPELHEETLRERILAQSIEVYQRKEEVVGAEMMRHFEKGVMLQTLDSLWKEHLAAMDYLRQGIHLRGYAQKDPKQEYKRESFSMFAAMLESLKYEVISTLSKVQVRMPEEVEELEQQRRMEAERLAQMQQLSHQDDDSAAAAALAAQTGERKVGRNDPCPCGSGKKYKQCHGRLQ
Structure (SMILES),Percent Effect [1] [%],Percent Effect [2] [%],Percent Effect [3] [%],Percent Effect [4] [%],Percent Effect (Trypanosoma cruzi) [%],Percent Effect [5] [%],Percent Effect [6] [%],Percent Effect (Homo sapiens) [%],Percent Effect [7] [%],Percent Effect [8] [%],Percent Effect [9] [%],Percent Effect [10] [%]
O=C(Cc1c(F)cccc1F)N1CCN(CC(=O)N2CCCC2)CC1,-1.5,-1.3,-5.83,-2.19,-0.938,4.57,22.1,12.9,16.1,4.83,10,-6.7
COCC(C)NC(=O)c1cn(C(C)(C)C)c2ncccc12 (centres undefined),0.871,14.7,4.78,-9.18,4.93,0.443,18.2,6.95,-13.5,0,10,-22.6
CN1CCN(Cc2ccoc2)Cc2cccnc21,-4.57,-14.3,3.07,-3.94,-5.16,4.45,-0.265,0.714,-8.68,5.79,-15.4,3.94
Cc1noc(C)c1CN1CCO[C@H]2CNC[C@H]21,-3.48,9.09,7.37,-4.93,-4.19,-2.02,20,8.41,2.96,0.526,7.69,-4.21
COc1ccc(C(=O)C2CCCN(CCCn3cccn3)C2)c(OC)c1 (centres undefined),-4.85,5.41,-0.805,13.1,7.27,25.5,7.71,3.33,-4.88,6.92,17.1,77.1
COCCN1C[C@H]2[C@@H](C1)N(C(=O)COc1ccccc1)CC[C@H]2OC,-3.67,3.9,-1.3,0.149,5.36,-4.45,19.7,-1.44,-14.5,5.79,15.4,36.6
CC(C)c1nccc([C@H]2C[C@@H]3CCN(Cc4ccco4)C[C@H]3O2)n1,-6.35,-3.9,9.38,3.38,4.58,-7.69,14.4,3.14,5.36,6.84,15.4,1.21
c1cnc(N2CCC3(COCCN(CC4CC4)C3)C2)nc1 (centres undefined),-1.87,3.9,6.45,-2.75,-3.21,0,14.2,-5.95,3.4,3.68,10.3,-1.41
Cc1ccc(CN2CCN(CC3CC3)[C@@H]3CS(=O)(=O)C[C@@H]32)cc1C,–,–,-3.05,–,–,–,–,–,–,–,–,–
COc1ccc(Cl)cc1CC(=O)N1CCN(CCO)CC1,-6.68,10.4,1.78,0.349,-4.1,4.71,0.877,12.1,-8.21,-1.96,-2.35,2.44

# Source: ChEMBL document CHEMBL3988442, “University of Dundee, Small-Polar-MMV Screening Library” (2021)
